According to PubChem BioAssay (NCATS):
Results filed as inconclusive are left out. Entries that show only a call come without a potency. Active and inactive are the calls of the source. Unless noted, calls follow the shape of the dose curve; as a rule, active = well fitted curve in the direction sought with a large enough effect; inconclusive = small, poorly fitted or top-dose-only effect, or another doubt; inactive = no such curve, though single readings can be large; an effect the other way counts as inactive or inconclusive. Numbered stars: 1 amine (or outer) side, 2 acyl side, 3 side chain; on linkers, the order of the positions; unused ones are H or OH. Bridge positions count the residues as written; N and C are the ends. Square brackets hold non-standard residues; d marks the D form. Peptide text beside a SMILES is read from it. * marks the point of attachment. ξ: configuration not given here. ΔAla(Z-3-ureido) = NC(=O)N/C=C(\N)C(=O)O; ξDab(CH2SO3H) = NC(CCNCS(=O)(=O)O)C(=O)O; X2 = NC1=NC(O)CC(C(N[*:1])C(=O)[*:2])N1; X1 = NC1=NCCC(C(N[*:1])C(=O)[*:2])N1; Heptanoyl(6-Me) = CC(C)CCCCC(=O)*; ξβ3hOrn = NCCCC(N)CC(=O)*; Orn = NCCC[CH](N)C(=O)O; Dab = NCC[CH](N)C(=O)O; Dap = NC[CH](N)C(=O)O

Legend:
[1] = S16 Schwann cell viability assay (CellTiter-Glo assay) (AID 624031); also: nearly all actives have a fitted effect of over 70% in size
In short: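 Native S16 Schwann cells (rat), serum-containing medium, overnight attachment then 24 h drug exposure at 37 °C/5% CO2. CellTiter-Glo ATP signal; normalized to cell-free and vehicle wells.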

CP215 = assay: qHTS profiling for inhibitors of Plasmodium falciparum proliferation (AID 504749); also: nearly all actives have a fitted effect of over 60% in size; conditions: P. falciparum in erythrocytes, SYBR Green DNA, 72 h; series mostly up to 28.7 µM
In short: (§1)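 SYBR Green fluorescence (ex 485 nm, em 535 nm) reports parasite DNA after 72 h compound exposure of infected red cells at 0.3% parasitemia, 2.5% hematocrit; signal normalized to 0.29 uM artemisinin and vehicle wells.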

CP256 = assay: as above; conditions: P. falciparum in erythrocytes, SYBR Green DNA, 72 h; series mostly up to 28.7 µM
In short: as §1

CP260 = assay: as above; conditions: P. falciparum in erythrocytes, SYBR Green DNA, 72 h; series mostly up to 28.7 µM
In short: as §1

DIV14 = assay: as above; conditions: P. falciparum in erythrocytes, SYBR Green DNA, 72 h; series mostly up to 28.7 µM
In short: as §1

DIV17 = assay: as above; conditions: P. falciparum in erythrocytes, SYBR Green DNA, 72 h; series mostly up to 28.7 µM
In short: as §1

GB4 = assay: as above; conditions: P. falciparum in erythrocytes, SYBR Green DNA, 72 h; series mostly up to 28.7 µM
In short: as §1

ICS = assay: as above; conditions: P. falciparum in erythrocytes, SYBR Green DNA, 72 h; series mostly up to 28.7 µM
In short: as §1

W2 = assay: as above; conditions: P. falciparum in erythrocytes, SYBR Green DNA, 72 h; series mostly up to 28.7 µM
In short: as §1

[2] = S16 Schwann cell PMP22 intronic element beta-lactamase assay (AID 624044; calls by dose curve; also: nearly all actives have a fitted effect of over 15% in size)
In short: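 Beta-lactamase reporter under a PMP22 intronic regulatory element in stable S16 rat Schwann cells; 24 h compound exposure. 460 nm blue signal normalized between DMSO (0%) and potassium clavulanate, with 535 nm FRET tracking viability; curves classed by r2 and response.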
Potency is read from the fitted curve at half-maximal effect.

Structure (SMILES)	Potency [1]	Potency (CP215)	Potency (CP256)	Potency (CP260)	Potency (DIV14)	Potency (DIV17)	Potency (GB4)	Potency (ICS)	Potency (W2)	Potency [2]
CC(=O)OCC(=O)[C@@]1(O)CCC2C3CCC4=CC(=O)CC[C@]4(C)C3=CC[C@@]21C (some centres not stated)	inactive	inactive	inactive	inactive	inactive	inactive	inactive	inactive	inactive	–
O=C1/C(=C\c2cccs2)CCC/C1=C/c1cccs1	inactive	inactive	inactive	inactive	inactive	–	inactive	inactive	–	inactive
C=CC1=C(C(=O)O)N2C(=O)[C@@H](NC(=O)C(N=O)c3csc(N)n3)[C@H]2SC1 (some centres not stated)	inactive	inactive	inactive	inactive	inactive	inactive	inactive	inactive	–	inactive
CC(C)CC1NC(=O)C(CCCN)NC(=O)C(C(C)C)NC(=O)C2CCCN2C(=O)C(Cc2ccccc2)NC(=O)C(CC(C)C)NC(=O)C(CCCN)NC(=O)C(C(C)C)NC(=O)C2CCCN2C(=O)C(Cc2ccccc2)NC1=O (configuration not stated) (cyclo(FPV[Orn]LFPV[Orn]L); configuration not given here)	4.55 µM (active)	0.0011 µM (active)	0.004 µM (active)	0.0009 µM (active)	–	–	0.0005 µM (active)	0.0003 µM (active)	0.0002 µM (active)	12.6 µM (active)
CCC(C)C1NC(=O)C(Cc2ccc(O)cc2)NC(=O)C(N)CSSCC(C(=O)N2CCCC2C(=O)NC(CC(C)C)C(=O)NCC(N)=O)NC(=O)C(CC(N)=O)NC(=O)C(CCC(N)=O)NC1=O (configuration not stated)	–	inactive	inactive	inactive	inactive	inactive	inactive	inactive	inactive	–
NC(=O)CCC1NC(=O)C(Cc2ccccc2)NC(=O)C(Cc2ccc(O)cc2)NC(=O)CCSSCC(C(=O)N2CCCC2C(=O)NC(CCCN=C(N)N)C(=O)NCC(N)=O)NC(=O)C(CC(N)=O)NC1=O (configuration not stated)	inactive	inactive	inactive	inactive	inactive	inactive	inactive	inactive	inactive	inactive
CC1(C)C(/C=C/C=C/C=C/C=C2\N(CCCCS(=O)(=O)O)c3ccc4ccccc4c3C2(C)C)=[N+](CCCCS(=O)(=O)[O-])c2ccc3ccccc3c21	inactive	inactive	inactive	–	inactive	inactive	inactive	inactive	–	inactive
COc1ccc(-c2nc3ccc(C4=C(C)CC(=O)NN4)cc3[nH]2)cc1	–	–	–	inactive	–	–	–	–	–	inactive
O=C(O)c1ccccc1-c1c2cc(Br)c(=O)c(Br)c-2oc2c(Br)c(O)c(Br)cc12	–	inactive	inactive	inactive	inactive	inactive	inactive	inactive	–	inactive
Cn1cc(O)nc1NC(=O)Nc1cccc(Cl)c1	inactive	inactive	–	inactive	inactive	inactive	–	inactive	inactive	inactive
NCCCC(N)CC(=O)NCC1NC(=O)C(CO)NC(=O)C(N)CNC(=O)C(C2CCN=C(N)N2)NC(=O)/C(=C/NC(N)=O)NC1=O (stereo not drawn) (H-[Dap]S[Dap](ξβ3hOrn)[ΔAla(Z-3-ureido)][X1]; lactam 1-C; configuration not given here)	inactive	inactive	inactive	inactive	inactive	inactive	inactive	inactive	inactive	inactive
O=C(OCC1OC(OC(=O)c2cc(O)c(O)c(OC(=O)c3cc(O)c(O)c(O)c3)c2)[C@@H](OC(=O)c2cc(O)c(O)c(OC(=O)c3cc(O)c(O)c(O)c3)c2)C(OC(=O)c2cc(O)c(O)c(OC(=O)c3cc(O)c(O)c(O)c3)c2)C1OC(=O)c1cc(O)c(O)c(OC(=O)c2cc(O)c(O)c(O)c2)c1)c1cc(O)c(O)c(OC(=O)c2cc(O)c(O)c(O)c2)c1 (some centres not stated)	20.3 µM (active)	3.79 µM (active)	3.55 µM (active)	3.55 µM (active)	3.79 µM (active)	2.69 µM (active)	3.38 µM (active)	2.51 µM (active)	1.51 µM (active)	22.4 µM (active)
CC(C)CC(NC(=O)C(COC(C)(C)C)NC(=O)C(Cc1ccc(O)cc1)NC(=O)C(CO)NC(=O)C(Cc1c[nH]c2ccccc12)NC(=O)C(Cc1cnc[nH]1)NC(=O)C1CCC(=O)N1)C(=O)NC(CCCN=C(N)N)C(=O)N1CCCC1C(=O)NNC(N)=O (configuration not stated)	inactive	inactive	inactive	–	inactive	inactive	inactive	inactive	inactive	–
NCCCC(N)CC(=O)NC1CNC(=O)C(C2CC(O)N=C(N)N2)NC(=O)/C(=C/NC(N)=O)NC(=O)C(CO)NC(=O)C(CO)NC1=O (stereo not drawn) (ξβ3hOrn-[Dap]SS[ΔAla(Z-3-ureido)][X2]; lactam 1-C; configuration not given here)	inactive	–	inactive	inactive	–	–	inactive	–	inactive	inactive
CCC1NC(=O)C(NC(=O)c2ncccc2O)C(C)OC(=O)C(c2ccccc2)NC(=O)C2CC(=O)CCN2C(=O)C(Cc2ccccc2)N(C)C(=O)C2CCCN2C1=O (configuration not stated)	inactive	inactive	inactive	inactive	–	–	–	–	–	inactive
CCC(Oc1ccccc1)C(=O)NC1C(=O)N2C1SC(C)(C)C2C(=O)O (configuration not stated)	inactive	inactive	inactive	inactive	–	inactive	inactive	inactive	inactive	inactive
CCC(C)C1NC(=O)C(CCNCS(=O)(=O)O)NC(=O)C(NC(=O)C(CCNCS(=O)(=O)O)NC(=O)C(NC(=O)C(CCNCS(=O)(=O)O)NC(=O)CCCCC(C)C)C(C)O)CCNC(=O)C(C(C)O)NC(=O)C(CCNCS(=O)(=O)O)NC(=O)C(CCNCS(=O)(=O)O)NC(=O)C(C(C)CC)NC1=O (configuration not stated) ({Heptanoyl(6-Me)}-[ξDab(CH2SO3H)]T[ξDab(CH2SO3H)][Dab][ξDab(CH2SO3H)]II[ξDab(CH2SO3H)][ξDab(CH2SO3H)]T; lactam 4-C; configuration not given here)	inactive	–	–	–	inactive	inactive	inactive	inactive	inactive	inactive
CC(C)C(NC(=O)C(CC(=O)O)NC(=O)C(CCCCN)NC(=O)C(N)CCCN=C(N)N)C(=O)NC(Cc1ccc(O)cc1)C(=O)O (configuration not stated) (H-RKDVY-OH; configuration not given here)	inactive	inactive	inactive	–	inactive	inactive	inactive	inactive	inactive	inactive
